# From PubChem BioAssay
# Values joined by “and” are separate entries in the source; they are usually repeats but may differ in a detail not shown here. Equal values may be shown once. Inconclusive results are not listed. Active and inactive are the calls of the source.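 The calls were made as follows, unless noted: active = normalized viability below 100% at a tested concentration; inactive = the rest.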
# Tests used:
# [1] = SU-DIPG-VI glioma cell viability, MIPE4.0 library, CellTiter-Glo luminescence, qHTS (AID 1347066; cut-off not given, nearly all actives have AC50 up to about 30 µM;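 also: cells exposed to compound for 48 hours before readout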); conditions: CellTiter-Glo ATP luminescence
# [2] = SU-DIPG-XXV glioma cell viability, MIPE5.0 library, qHTS (AID 1347068; cut-off not given, nearly all actives have IC50 up to about 30 µM)
# [3] = sensitizers of A549 cells to miR-34 induction, primary screen, imaging, A549 dox-inducible miR-34, nuclei and caspase counts (AID 1347080;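 active = compounds whose cell count with miR-34 switched on is under 0.7 times the count with it off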); conditions: A549 miR-34 inducible, Hoechst nuclei count, 48 h
# [4] = modifiers of HSF1 nuclear foci, imaging, Selleck Cancer Library (AID 1347162; in the data active = plate-normalised HSF1 focus index below about 0.46); conditions: human cells, at 10 µM; SSMD: measured here: HSF1 foci SSMD mean; cell count: measured here: cell number; plate-normalised HSF1 focus index: stronger effect = lower value
# [5] = survival rescue of mitochondrial mutant cells in low glucose, primary screen, MELAS cybrids, Rieske KO mouse fibroblasts, CellTiter-Glo (AID 1508586;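 active = mean z-score across replicates of 1.96 or higher in either the MELAS or the Rieske mutant cell line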;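 also: z relative to plate mean and SD of compound and empty wells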)
# [6] = ovarian cancer cell viability with rucaparib, profiling panel, oncology-focused library, rucaparib conditional (AID 1508598); conditions: patient-derived ovarian cancer cells, CellTiter-Glo viability, 144 h, stronger effect = lower value
# [7] = liver-stage malaria parasite growth inhibition, primary screen, cell-based, HepG2, luciferase luminescence, HepG2 viability (AID 624349; in the data active = parasite load remaining mostly below about 12%, no sharp cut-off; inactive = mostly above about 10%;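 also: 100% = mean of DMSO negative control wells on the same plate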); conditions: P. berghei liver stage in HepG2, luciferase luminescence, concentration not given here; parasite load remaining: stronger effect = lower value; viability: measured here: HepG2 viability without parasites
# [8] = growth inhibition of DIPG glioma cells, dose response, cell-based, SU-DIPG-IV, MIPE4.0, CellTiter-Glo, qHTS (AID 1347063; cut-off not given, nearly all actives have AC50 up to about 30 µM;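 also: compound exposure lasted 48 hours before the viability readout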); conditions: SU-DIPG-IV viability, CellTiter-Glo ATP luminescence
# [9] = viability loss in pontine glioma line – cell-based, SU-DIPG-XXV, MIPE5.0, CellTiter-Glo, qHTS, dose response (AID 1347065; cut-off not given, nearly all actives have AC50 up to about 26 µM;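 also: cells exposed to compound for 48 hours before ATP readout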); conditions: CellTiter-Glo ATP luminescence
# [10] = growth inhibition of DIPG glioma cells, dose response, cell-based, SU-DIPG-XIII, MIPE5.0, CellTiter-Glo, qHTS (AID 1347064; cut-off not given, nearly all actives have AC50 up to about 23 µM;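 as to AC50: cells exposed to compound for 48 hours before the viability read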); conditions: SU-DIPG-XIII viability, CellTiter-Glo ATP luminescence
# [11] = JHH-DIPG-1 glioma cell viability, MIPE5.0 library, CellTiter-Glo luminescence, qHTS (AID 1347067; cut-off not given, nearly all actives have AC50 up to about 26 µM;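 also: cells exposed to compound for 48 hours before readout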); conditions: JHH-DIPG-1 glioma viability, CellTiter-Glo ATP luminescence
# [12] = stronger effect = lower value, cell number ratio, induced over uninduced
# [13] = measured here: relative caspase fold change +Dox/-Dox
# [14] = measured here: total cells with miR-34 induction, stronger effect = lower value
# [15] = measured here: total cells without miR-34 induction
# [16] = MELAS cybrid survival, CellTiter-Glo 48 h, stronger effect = higher value
# [17] = Rieske KO mouse fibroblast survival, CellTiter-Glo 72 h
smiles,measurement,setting,value
Cn1cc(C2=C(c3cn(C4CCN(Cc5ccccn5)CC4)c4ccccc34)C(=O)NC2=O)c2ccccc21,outcome,[1],inactive
same,outcome,[2],inactive
same,fold change,[3]; [12],0.96 (inactive)
same,fold change,[3]; [13],1.18
same,cell count,[3]; [14],6030
same,cell count,[3]; [15],6280
same,SSMD,[4],0.559
same,cell count,[4],6710
same,plate-normalised HSF1 focus index,[4],1.03 (inactive)
same,z-score,[5]; [16],-0.204 (inactive)
same,z-score,[5]; [17],-2.05
same,viability,"[6]; at 0.000305 µM, OCI-C5x cells, with rucaparib 10 µM, 100% = cells with rucaparib alone",118% (inactive)
same,viability,"[6]; at 0.000305 µM, OCI-C5x cells, without rucaparib",151% (inactive)
same,viability,"[6]; at 0.000305 µM, OCI-P5x cells, with rucaparib 20 µM, 100% = cells with rucaparib alone",108% (inactive)
same,viability,"[6]; at 0.000305 µM, OCI-P5x cells, without rucaparib",115% (inactive)
same,viability,"[6]; at 0.00122 µM, OCI-C5x cells, with rucaparib 10 µM, 100% = cells with rucaparib alone",136% (inactive)
same,viability,"[6]; at 0.00122 µM, OCI-C5x cells, without rucaparib",148% (inactive)
same,viability,"[6]; at 0.00122 µM, OCI-P5x cells, with rucaparib 20 µM, 100% = cells with rucaparib alone",113% (inactive)
same,viability,"[6]; at 0.00122 µM, OCI-P5x cells, without rucaparib",105% (inactive)
same,viability,"[6]; at 0.00488 µM, OCI-C5x cells, with rucaparib 10 µM, 100% = cells with rucaparib alone",127% (inactive)
same,viability,"[6]; at 0.00488 µM, OCI-C5x cells, without rucaparib",136% (inactive)
same,viability,"[6]; at 0.00488 µM, OCI-P5x cells, with rucaparib 20 µM, 100% = cells with rucaparib alone",109% (inactive)
same,viability,"[6]; at 0.00488 µM, OCI-P5x cells, without rucaparib",105% (inactive)
same,viability,"[6]; at 0.0195 µM, OCI-C5x cells, with rucaparib 10 µM, 100% = cells with rucaparib alone",138% (inactive)
same,viability,"[6]; at 0.0195 µM, OCI-C5x cells, without rucaparib",144% (inactive)
same,viability,"[6]; at 0.0195 µM, OCI-P5x cells, with rucaparib 20 µM, 100% = cells with rucaparib alone",106% (inactive)
same,viability,"[6]; at 0.0195 µM, OCI-P5x cells, without rucaparib",98.4% (active)
same,viability,"[6]; at 0.0781 µM, OCI-C5x cells, with rucaparib 10 µM, 100% = cells with rucaparib alone",127% (inactive)
same,viability,"[6]; at 0.0781 µM, OCI-C5x cells, without rucaparib",149% (inactive)
same,viability,"[6]; at 0.0781 µM, OCI-P5x cells, with rucaparib 20 µM, 100% = cells with rucaparib alone",119% (inactive)
same,viability,"[6]; at 0.0781 µM, OCI-P5x cells, without rucaparib",105% (inactive)
same,viability,"[6]; at 0.313 µM, OCI-C5x cells, with rucaparib 10 µM, 100% = cells with rucaparib alone",136% (inactive)
same,viability,"[6]; at 0.313 µM, OCI-C5x cells, without rucaparib",146% (inactive)
same,viability,"[6]; at 0.313 µM, OCI-P5x cells, with rucaparib 20 µM, 100% = cells with rucaparib alone",111% (inactive)
same,viability,"[6]; at 0.313 µM, OCI-P5x cells, without rucaparib",93.7% (active)
same,viability,"[6]; at 1.25 µM, OCI-C5x cells, with rucaparib 10 µM, 100% = cells with rucaparib alone",149% (inactive)
same,viability,"[6]; at 1.25 µM, OCI-C5x cells, without rucaparib",156% (inactive)
same,viability,"[6]; at 1.25 µM, OCI-P5x cells, with rucaparib 20 µM, 100% = cells with rucaparib alone",113% (inactive)
same,viability,"[6]; at 1.25 µM, OCI-P5x cells, without rucaparib",92.6% (active)
same,viability,"[6]; at 5 µM, OCI-C5x cells, with rucaparib 10 µM, 100% = cells with rucaparib alone",159% (inactive)
same,viability,"[6]; at 5 µM, OCI-C5x cells, without rucaparib",140% (inactive)
same,viability,"[6]; at 5 µM, OCI-P5x cells, with rucaparib 20 µM, 100% = cells with rucaparib alone",102% (inactive)
same,viability,"[6]; at 5 µM, OCI-P5x cells, without rucaparib",99.4% (active)
c1cc(N2CCNCC2)c2cnccc2c1,fold change,[3]; [12],0.965 (inactive)
same,fold change,[3]; [13],0.639
same,cell count,[3]; [14],5540
same,cell count,[3]; [15],5740
CCCCC/C=C\C/C=C\C/C=C\C/C=C\CCCC(=O)Nc1ccc(O)cc1C,fold change,[3]; [12],1.03 (inactive)
same,fold change,[3]; [13],0.979
same,cell count,[3]; [14],6030
same,cell count,[3]; [15],5870
C=C(C)[C@@H]1CCC(C)=C[C@H]1C1=C(O)C(=O)C(CCCCC)=CC1=O,fold change,[3]; [12],1.08 (inactive)
same,fold change,[3]; [13],0.935
same,cell count,[3]; [14],5410
same,cell count,[3]; [15],5000
C=C(C)[C@@H]1CCC(C)=C[C@H]1c1c(O)cc(O)cc1CCCCC,fold change,[3]; [12],0.914 (inactive)
same,fold change,[3]; [13],1.35
same,cell count,[3]; [14],5030
same,cell count,[3]; [15],5500
O=c1[nH]c2ccccc2n1C1CCN(Cc2ccc(-c3[nH]c4cc5ncnc5cc4nc3-c3ccccc3)cc2)CC1,parasite load remaining,[7],45.5% (inactive)
same,viability,[7],115%
same,AC50,[8],16.6 µM (active)
same,AC50,[9],23.5 µM (active)
same,AC50,[1],14.8 µM (active)
Cn1c2cccc(=O)c-2nc2ccccc21,fold change,[3]; [12],1.03 (inactive)
same,fold change,[3]; [13],0.698
same,cell count,[3]; [14],3390
same,cell count,[3]; [15],3310
Cc1cc(C(C#N)c2ccc(Cl)cc2)c(Cl)cc1NC(=O)c1cc(I)cc(I)c1O (stereo unspecified),fold change,[3]; [12],0.964 (inactive) and 0.906 (inactive) and 0.861 (inactive)
same,fold change,[3]; [13],0.325 and 0.48 and 1.33
same,cell count,[3]; [14],8250 and 7900 and 8930
same,cell count,[3]; [15],8560 and 8730 and 10400
Cc1sc2c(c1C)C(c1ccc(Cl)cc1)=NC(CC(=O)Nc1ccc(O)cc1)c1nnc(C)n1-2 (stereo unspecified),outcome,[2],inactive
same,fold change,[3]; [12],0.898 (inactive)
same,fold change,[3]; [13],0.692
same,cell count,[3]; [14],4940
same,cell count,[3]; [15],5500
same,z-score,[5]; [16],-0.542 (inactive)
same,z-score,[5]; [17],-4.37
CCCCCCC(C)(C)c1cc(O)c2c(c1)OC(C)(C)C1CC=C(CO)C[C@H]21 (stereo partly specified),AC50,[10],9.34 µM (active)
same,AC50,[9],7.42 µM (active)
same,AC50,[11],7.42 µM (active)
CN1C(=O)[C@]23CC4=CC=C[C@H](O)[C@H]4N2C(=O)[C@@]1(CO)SS3,fold change,[3]; stronger effect = lower value,0.901 (inactive)
same,fold change,[3]; [13],1.24
same,cell count,[3]; [14],657
same,cell count,[3]; [15],730
C[C@@H](C1CC[C@@]2(O)C3=CC(=O)[C@@H]4C[C@@H](O)[C@@H](O)C[C@]4(C)[C@H]3CC[C@]12C)[C@H](O)CCC(C)(C)O (stereo partly specified),outcome,[10],inactive
same,outcome,[9],inactive
same,outcome,[11],inactive
CCCCC/C=C\C/C=C\C/C=C\C/C=C\CCCC(=O)NCCCl,fold change,[3]; [12],1.01 (inactive)
same,fold change,[3]; [13],1.15
same,cell count,[3]; [14],6340
same,cell count,[3]; [15],6270
CCCCCC(/C=C/C=O)OO (stereo unspecified),fold change,[3]; [12],0.987 (inactive)
same,fold change,[3]; [13],1.26
same,cell count,[3]; [14],5780
same,cell count,[3]; [15],5860
C=C1[C@@H](C)[C@H]2[C@H](Cc3ccccc3)NC(=O)C23[C@H](OC(C)=O)/C=C/[C@](C)(O)C(=O)[C@@H](C)C/C=C/[C@H]3[C@@H]1O (stereo partly specified),fold change,[3]; [12],1.3 (inactive)
same,fold change,[3]; [13],0.464
same,cell count,[3]; [14],990
same,cell count,[3]; [15],762
O=C(CCC/C=C\C[C@@H]1[C@@H](/C=C/[C@@H](O)COc2cccc(C(F)(F)F)c2)[C@H](O)C[C@@H]1O)NC(CO)CO,fold change,[3]; stronger effect = lower value,0.98 (inactive)
same,fold change,[3]; [13],0.862
same,cell count,[3]; [14],5260
same,cell count,[3]; [15],5370
CCCCC/C=C\C/C=C\C/C=C\C/C=C\CCCC(=O)NOCCO,fold change,[3]; [12],0.931 (inactive)
same,fold change,[3]; [13],0.519
same,cell count,[3]; [14],5500
same,cell count,[3]; [15],5910
OOCCC/C=C/c1ccccc1,fold change,[3]; [12],0.959 (inactive)
same,fold change,[3]; [13],0.789
same,cell count,[3]; [14],5730
same,cell count,[3]; [15],5970
CCCCCCC(=O)O[C@H]1CC[C@H]2[C@@H]3C[C@H](O)C4=CC(=O)CC[C@]4(C)[C@H]3CC[C@]12C,fold change,[3]; stronger effect = lower value,0.966 (inactive)
same,fold change,[3]; [13],1.11
same,cell count,[3]; [14],5330
same,cell count,[3]; [15],5520
C=C1[C@@H](O)[C@@H]2O[C@@]3(CCC2O[C@@H]1[C@@H](O)C[C@H](C)C1O[C@@]2(CCCCO2)CC[C@H]1C)CC[C@H](/C=C/[C@@H](C)[C@@H]1CC(C)=C[C@@]2(O[C@H](C[C@@](C)(O)C(=O)O)CC[C@H]2O)O1)O3 (stereo partly specified),fold change,[3]; [12],0.897 (inactive)
same,fold change,[3]; [13],0.814
same,cell count,[3]; [14],423
same,cell count,[3]; [15],472
